Laboratory results as given in PubChem BioAssay AID493100 (Broad Institute, 2011).
Measured potencies and affinities stand elsewhere. Results filed as inconclusive are left out.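 How the source made its calls: active means decreasing signal in every run, fitted half-effect dose at most ten times the top valid dose; inconclusive means runs disagree, weak flat effect, or poor curve fit; inactive means every run inactive, signal rises included.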

Assay: blockers of SFLLRN-triggered platelet ATP secretion – cell-based, human platelets, luminescence, dry powder, dose response (AID 493100)
Conditions: SFLLRN-induced ATP dense granule secretion; series mostly up to 35 µM; activity change, negative = inhibition: at the top concentration

Activity change, negative = inhibition, inactive:
CCCC(=O)Nc1cccc(NC(=O)c2cccc(-c3ccccc3)c2)c1 -4.16%
O=C(Nc1cccc(NC(=O)c2ccccc2Cl)c1)c1ccco1 -5.54%
CCCC(=O)Nc1cccc(NC(=O)c2cccc(S(C)(=O)=O)c2)c1 -7.48%
CC(=O)Nc1cccc(NC(=O)c2ccccc2Cl)c1 -10.5%
CC(=O)Nc1ccc(/C=N/NC(=O)CC2CCCCC2)cc1 -15.4%
O=Cc1ccc(NC(=O)C(F)(F)F)cc1 -3.78%
CC(=O)N/N=C(\C)c1ccc(NC(=O)C2CC2)cc1 -2.3%
CCCC(=O)Nc1cccc(NC(=O)c2cnc3ccccc3c2)c1 -1.45%
O=C(Nc1cccc(NC(=O)c2ccccc2Br)c1)c1ccccc1 -19.6%
CCCC(=O)Nc1cccc(NC(=O)c2ccc(C(F)(F)F)cc2)c1 -9.62%
C/C(=N\NC(=O)c1ccccc1)c1ccc(NC(=O)C(F)(F)F)cc1 2.81%
CC(=O)Nc1cccc(NC(=O)c2cccc(Cl)c2)c1 -16.2%
C/C(=N\NC(=O)C1CCCC1)c1ccc(Cl)cc1 -1.57%
CCCC(=O)Nc1cccc(NC(=O)c2ccco2)c1 -14.2%
CCCCC(=O)Nc1cccc(NC(=O)c2ccccc2Br)c1 -0.702%
CCCC(=O)Nc1cccc(NC(=O)c2cccc([N+](=O)[O-])c2)c1 -9.94%
CCCC(=O)Nc1cccc(NC(=O)c2ccc(OC)cc2)c1 -16.3%
CCCC(=O)Nc1cccc(NC(=O)c2cccc(Oc3ccccc3)c2)c1 -0.033%
CCCC(=O)Nc1cccc(NC(=O)c2ccc(S(C)(=O)=O)cc2)c1 0.039%
NNC(=O)C1CCCC1 4.1%
CCCC(=O)Nc1cccc(NC(=O)c2ccc(F)cc2)c1 -5.49%
CCCC(=O)Nc1cccc(NC(=O)c2cccnc2)c1 -1.9%
CCCC(=O)Nc1cccc(NC(=O)c2ccc(Cl)cc2)c1 1.1%
CCCC(=O)Nc1cccc(NC(=O)c2ccc(C)cc2)c1 -4.26%
CCCC(=O)Nc1cccc(NC(=O)c2ccccc2OC)c1 -17.9%
CC(=O)c1ccc(NC(=O)C(F)(F)F)cc1 4.41%
CC(=O)Nc1c(C#N)c(-c2ccccc2)c(C#N)c(=O)n1-c1ccc(C)cc1 2.86%
